# Active and inactive are the calls of the source. No rule for the calls is given here.
# System: HIV-1 nucleocapsid protein NCp7 (binding to TG oligonucleotide)
# Test: HIV Nucleocapsid (AID 346);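 also: potency is for inhibitors that block NC binding and lower polarization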
# Details: HIV-1 NC / fluorescein-TGTGTGTG probe, fluorescence polarization
# Method in brief: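 Fluorescence polarization readout: labelled TG4xF oligo (10 nM) with 100 nM nucleocapsid protein, high-salt (250mM NaCl) Hepes pH 7.5 buffer containing zinc and fresh reducing agents. Compounds added by pin tool; incubation 1 hr, room temperature.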
# Potency is read from the fitted curve at half-maximal effect.
row,SMILES,Potency
1,COc1ccccc1CN1CCC2(CC1)CCN(C(C)=O)CC2,> 20 µM (inactive)
2,CN(C)Cc1ccccc1-c1cc(-n2ccnc2)ncn1,> 20 µM (inactive)
3,COc1ccc2[nH]cc(CCNc3ncnc4ccc(-c5ccc(C(=O)N(C)C)cc5)cc34)c2c1,> 20 µM (inactive)
4,COc1ccc(Oc2ncc3nc(CCc4ccccc4)c(=O)n(C4CC4)c3n2)cc1,> 20 µM (inactive)
5,N#Cc1cccc(NC(=O)N2CCC3(CC2)CCN(C(=O)c2ccco2)CC3)c1,> 20 µM (inactive)
6,COc1ccc(Oc2ncc3nc(-c4ccc(OC)cc4)c(=O)n(Cc4cccs4)c3n2)cc1,> 20 µM (inactive)
7,COCC(=O)N1CCC2(CCCN(c3ncccn3)C2)CC1,> 20 µM (inactive)
8,CC(C)NC(=O)N1CCCC2(CCN(C(=O)c3cc(C(F)(F)F)cc(C(F)(F)F)c3)CC2)C1,> 20 µM (inactive)
9,O=C(c1cccc(F)c1)N1CCC2(CCN(Cc3cc(C(F)(F)F)cc(C(F)(F)F)c3)CC2)CC1,> 20 µM (inactive)
10,CN(C)Cc1ccccc1-c1ccc2ncnc(NC3CC3)c2c1,> 20 µM (inactive)
11,Cc1noc(C)c1-c1cc(NCc2cccnc2)ncn1,> 20 µM (inactive)
12,CCNc1ncc2ncc(=O)n(CCOC)c2n1,> 20 µM (inactive)
13,COc1ccccc1-c1nc(NCc2cnc(C)cn2)c2ccccc2n1,> 20 µM (inactive)
14,O=c1cnc2cnc(Oc3cccc(Cl)c3)nc2n1C1CC1,> 20 µM (inactive)
15,O=C(c1cccc(F)c1)N1CCC2(CCCN(Cc3ccccc3)C2)CC1,> 20 µM (inactive)
